Measurements as given in PubChem BioAssay AID504333 (National Center for Advancing Translational Sciences (NCATS), 2011).
The campaign covered roughly 360,000 compounds. About 16,000 (4.4%) were called active. Not shown: some 9% with an inconclusive outcome. Calls come from the whole dose curve; as a rule, active = well fitted inhibition curve with a large enough effect; inconclusive = small, poorly fitted or top-dose-only effect; inactive = no such curve, though single readings can be large or run the other way. The list comes from a sample in which actives are over-represented; it also holds similar structures and randomly drawn compounds.

Biological target: Bromodomain adjacent to zinc finger domain protein 2B (Homo sapiens) (UniProt Q9UIF8)
Test: qHTS Assay for Inhibitors of BAZ2B; note: nearly all actives have a fitted effect of over 60% in size
Conditions: AlphaScreen BAZ2B-H3K14Ac peptide displacement; series mostly up to 114 µM; activity change, negative = inhibition: at the top concentration
How it was run: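 In this displacement format the biotinylated H3(5-23) peptide acetylated at Lys14 serves as ligand at 50 nM, with BAZ2B at 50 nM in PBS pH 7.4 containing 0.01% Tween-20. Donor and acceptor beads are 10 ug/mL final.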
% is set by controls: 0 for no effect and ±100 for the full control effect; potency is the fitted concentration of half-maximal effect.

Sequence of Bromodomain adjacent to zinc finger domain protein 2B (Homo sapiens) (Q9UIF8 whole entry, looked up, the tested form may be a part): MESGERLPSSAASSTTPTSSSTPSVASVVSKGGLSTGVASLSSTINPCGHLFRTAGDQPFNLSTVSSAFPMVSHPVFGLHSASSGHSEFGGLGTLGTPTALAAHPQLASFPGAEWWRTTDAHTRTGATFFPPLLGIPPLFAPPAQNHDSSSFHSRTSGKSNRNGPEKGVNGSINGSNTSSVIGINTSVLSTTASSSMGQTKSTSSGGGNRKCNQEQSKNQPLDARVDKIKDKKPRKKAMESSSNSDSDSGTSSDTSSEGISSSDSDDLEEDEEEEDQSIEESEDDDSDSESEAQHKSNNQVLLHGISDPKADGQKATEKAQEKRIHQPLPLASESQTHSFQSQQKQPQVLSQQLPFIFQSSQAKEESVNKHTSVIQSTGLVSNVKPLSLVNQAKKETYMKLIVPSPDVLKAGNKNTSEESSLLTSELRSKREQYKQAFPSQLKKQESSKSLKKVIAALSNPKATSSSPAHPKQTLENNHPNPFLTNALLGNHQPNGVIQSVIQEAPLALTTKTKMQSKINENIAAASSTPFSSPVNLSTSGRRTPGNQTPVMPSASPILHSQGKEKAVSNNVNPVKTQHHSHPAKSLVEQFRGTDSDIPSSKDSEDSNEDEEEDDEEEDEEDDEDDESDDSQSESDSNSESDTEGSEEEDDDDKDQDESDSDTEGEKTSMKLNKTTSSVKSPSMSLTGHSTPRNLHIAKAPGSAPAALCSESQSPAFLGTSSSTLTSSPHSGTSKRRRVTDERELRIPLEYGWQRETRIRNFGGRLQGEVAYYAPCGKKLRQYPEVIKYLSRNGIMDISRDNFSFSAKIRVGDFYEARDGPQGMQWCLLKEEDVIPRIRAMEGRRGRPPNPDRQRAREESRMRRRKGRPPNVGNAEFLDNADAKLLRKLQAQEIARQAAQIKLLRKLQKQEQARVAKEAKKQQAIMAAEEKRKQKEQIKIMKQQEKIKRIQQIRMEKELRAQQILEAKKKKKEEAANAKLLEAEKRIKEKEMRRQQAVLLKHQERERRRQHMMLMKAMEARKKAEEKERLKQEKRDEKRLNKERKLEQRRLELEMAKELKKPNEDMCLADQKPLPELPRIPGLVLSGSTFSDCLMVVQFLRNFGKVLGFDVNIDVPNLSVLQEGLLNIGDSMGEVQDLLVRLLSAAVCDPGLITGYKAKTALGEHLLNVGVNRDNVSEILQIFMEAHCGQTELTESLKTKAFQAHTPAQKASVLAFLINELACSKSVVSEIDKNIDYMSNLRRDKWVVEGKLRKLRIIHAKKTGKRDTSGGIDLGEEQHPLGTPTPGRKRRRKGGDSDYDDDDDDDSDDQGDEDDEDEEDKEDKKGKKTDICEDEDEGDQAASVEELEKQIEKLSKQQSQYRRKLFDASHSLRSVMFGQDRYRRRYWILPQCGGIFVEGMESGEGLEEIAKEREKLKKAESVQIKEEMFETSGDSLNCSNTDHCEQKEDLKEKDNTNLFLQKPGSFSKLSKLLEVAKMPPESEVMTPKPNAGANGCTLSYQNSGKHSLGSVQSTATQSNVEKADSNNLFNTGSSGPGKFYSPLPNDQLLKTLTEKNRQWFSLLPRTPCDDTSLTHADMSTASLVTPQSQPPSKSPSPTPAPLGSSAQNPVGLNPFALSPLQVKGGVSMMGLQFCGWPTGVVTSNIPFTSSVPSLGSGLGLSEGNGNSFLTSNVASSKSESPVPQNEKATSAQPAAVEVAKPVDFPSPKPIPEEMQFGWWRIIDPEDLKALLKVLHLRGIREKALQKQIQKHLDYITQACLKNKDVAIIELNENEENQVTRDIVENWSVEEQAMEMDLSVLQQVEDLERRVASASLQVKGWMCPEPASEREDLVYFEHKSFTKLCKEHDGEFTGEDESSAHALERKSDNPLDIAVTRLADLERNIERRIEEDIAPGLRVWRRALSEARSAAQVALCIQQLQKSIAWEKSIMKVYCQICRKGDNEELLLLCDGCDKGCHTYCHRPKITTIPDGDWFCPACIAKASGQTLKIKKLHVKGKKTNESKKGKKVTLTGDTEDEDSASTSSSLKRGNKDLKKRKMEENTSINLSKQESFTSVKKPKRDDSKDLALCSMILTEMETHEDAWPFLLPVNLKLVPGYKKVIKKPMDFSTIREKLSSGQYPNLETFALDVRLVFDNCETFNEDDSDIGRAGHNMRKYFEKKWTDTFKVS

Activity change, negative = inhibition, inactive:
O=C(COC(=O)c1ccco1)NCc1ccc(Cl)cc1 -1.66%, C#CCOCCOCCOCCNc1nc(N2CCN(C(=O)[C@H](CCCCN)n3cc(CCC(=O)O)nn3)CC2)nc(N2CCN(C(=O)[C@H](CCCCN)n3cc(CC(C)O)nn3)CC2)n1 (stereo partly specified) 3.58%, COc1cc2ccccc2cc1C(=O)Nc1cccc(-c2nc3ccccc3o2)c1 1.7%, CCCNC(=O)C1CCC(Cn2c(=O)c3sccc3n(Cc3ccccc3F)c2=O)CC1 (stereo unspecified) -3.32%, Cc1ccccc1CS(=O)(=O)CC1Nc2ccc(C(=O)NCc3ccc(Cl)cc3)cc2NC1=O (stereo unspecified) 5.28% [at 57.1 µM], COc1cc(OC)c(C(=O)Nc2ccccc2-c2ccccc2)cc1OC -25.7%, COc1ccc(CCNC(=O)CCc2c(C)nc3c(c(C)nn3-c3ccc(C)c(C)c3)c2C)c(OC)c1OC -17%, N#C/C(=C/c1ccc(N2CCOCC2)o1)C(=O)N1CCOCC1 -0.368%, COC(=O)c1ccc(NC(=O)CCc2c(C)nn(-c3ccc(N4CCCC4)nn3)c2C)cc1 -25.5%, O=C(c1cccc([N+](=O)[O-])c1)N1CCN(Cc2ccccc2)CC1 20.8%, COC(C(=O)Nc1ccc(C(C)=O)cc1)c1ccccc1 (stereo unspecified) 6.93%, CSc1ncccc1C(=O)N1CCCC(CCC(=O)NCc2ccccc2F)C1 (stereo unspecified) -0.331%, Cc1cccc(S(=O)(=O)c2cn(Cc3ccccc3)c3cc(N4CCOCC4)c(F)cc3c2=O)c1 0.496%, COC(=O)/C(NC(C)=O)=C(\C)c1ccc(Cl)cc1 9.22%, Cc1cc(Nc2ccccc2)n(C(=O)c2ccc(N)cc2)n1 -13.8%, COc1ccc(OC)c(NC(=O)C2CCCN(S(=O)(=O)c3ccc4c(c3)CCCC(=O)N4)C2)c1 (stereo unspecified) -0.384% [at 57.1 µM], N#CC1=C(N)N(c2ccccc2)C2=C(C(=O)CCC2)C1c1ccccc1 (stereo unspecified) -3%, Cc1ccc(C(=O)Nc2ccccc2F)cc1S(=O)(=O)N1CCOCC1 0.786%, CCOc1c(Br)cc(/C=C2\C(=O)N(CCC#N)N=C2C)cc1OC -0.0526%, CCN1CCN(c2cc(C)c3cc(NC(=O)c4cc(Cl)ccc4OC)ccc3n2)CC1 -34%, C#CCOc1ccc(C2CC(=O)Nc3c2c(C)nn3-c2nc(C)cc(C)n2)cc1 (stereo unspecified) -37.9%, COC(=O)c1ccccc1NC(=O)c1cnn(-c2ccc(F)cc2)c1-n1cccc1 -14.4%, COc1cccc(-n2c(=S)sc3c(=O)n(-c4ccccc4C)c(SCC(=O)O)nc32)c1 1.29%, CCc1ccccc1N(C)C(=O)C1CCCN(c2ncnc3onc(-c4ccc(F)cc4)c23)C1 (stereo unspecified) 6.53% [at 57.1 µM], O=C(NCc1ccc2c(c1)CCN2C(=O)c1ccccc1)Nc1cc(F)ccc1F -2.67%, CCOc1ccc(C(=O)Nc2nccs2)cc1[N+](=O)[O-] 6.29%, N#Cc1c2c(c(-c3ccccc3)[nH]c1=O)CCCC2 -9.41%, CCc1cccc(NC(=O)Cn2nc(CC)n3c(cc4cc(C)ccc43)c2=O)c1 6.38%, COc1ccccc1CNCc1cccs1 2.33%, O=C(N/N=C/c1ccccc1O)C1CCCC1 12.8%, COc1ccc(-n2c(SCC(=O)Nc3ccc(Cl)c(C)c3)nc3n[nH]c(C)c3c2=N)cc1 -4.47%, CC(NC(=O)c1cc2c(=O)n3ccccc3nc2n(C(C)C)c1=N)c1ccccc1 (stereo unspecified) 1.9%, CC(=O)c1ccc(NC(=O)CSc2c(C(C)C)cnc3c2c(=O)n(C)c(=O)n3C)cc1 4.33%, CC1CCCCN1S(=O)(=O)c1ccc(F)c(C(=O)Nc2ccccc2C(F)(F)F)c1 (stereo unspecified) 5.64%, Cc1ccc(OCC(=O)NCCCNC(=O)c2cccnc2)cc1C -1.83%, Cc1cc(O)c(C(c2ccccc2)N2CCN(c3ccccc3F)CC2)c(=O)n1Cc1ccco1 (stereo unspecified) -38.4%, O=C(Nc1n[nH]c(C(F)(F)F)n1)c1cccs1 -9.64%, COC(=O)CN1C(=O)CSc2ccc(S(=O)(=O)Nc3cc(C)ccc3C)cc21 -14.5%, CCS(=O)(=O)c1nc(S(=O)(=O)c2ccc(C)cc2)c(NCc2ccc(Cl)cc2)s1 -7.97%, COc1ccc(OC)c(-c2noc(N3CCN(c4cc(Cl)ccc4C)CC3)n2)c1 0.334%, Cc1nn(-c2ccccc2)c2c1C(c1cccc([N+](=O)[O-])c1)N(c1ccccc1)C(=O)N2 (stereo unspecified) -0.212%

Potency, active:
Cc1cc(/C=C2\SC(=O)N(C)C2=O)c(C)n1-c1cccc(C(=O)O)c1 79.4 µM, CCN(CC)c1ccc(/C=N/Nc2nc(C)cc(C)n2)c(O)c1 25.1 µM, COc1c(O)cc2oc(-c3ccc(O)c(O)c3)cc(=O)c2c1O 50.1 µM, Cc1cc2c(cc1C)N(C(=O)CN1C(=O)c3ccccc3C1=O)C(C)(C)c1ssc(=S)c1-2 8.91 µM, N/C(=N\OC(=O)Cc1ccc([N+](=O)[O-])cc1)c1ccccn1 50.1 µM, S=C(c1ccc(-c2ccccc2)o1)N1CCCCC1 35.5 µM, CC(C)(C)N(CC#CCC(O)(c1ccccc1)C1CCCC1)CCO (stereo unspecified) 79.4 µM, CCOc1ccc(N(C)Cc2cc(=O)oc3ccc(OC)cc23)cc1 22.4 µM, ON=C1/C(=N\O)CC2(C/C1=N/O)OCCO2 22.4 µM, Cc1cccc(-n2cnc(C(=O)NNC(=S)Nc3ccccc3)c2)n1 22.4 µM
